Screening results as filed in PubChem.
Vaccinia mCherry = vaccinia inhibition (mCherry reporter); AID 720579; Vaccinia virus mCherry reporter infection, fluorescence; 0.63% of 310,000 active; Potency, µM (titrated, usually from 36.5 µM), usual class: inhibitors; calls by dose curve; tested in A549 cells; also: nearly all actives have a fitted effect of over 35% in size
Pf growth 48h = inhibits P. falciparum growth in the first generation, 48 h | Potency, µM (doses to about 28.7 µM), hits mostly inhibitors | 5.9% of 310,000 active | AID 504832 | P. falciparum luciferase growth in erythrocytes, 48 h
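First compound was added to culture medium, then infected red cells at 0.1% parasitemia and 2% hematocrit (final). After incubation at 37 C under 5% CO2, luciferase detection reagent was dispensed and light output recorded.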
Pf growth 96h = P. falciparum growth inhibition at 96 hour, primary screen for plastid delayed-death inhibitors | P. falciparum luciferase reporter growth, 96 h | Potency, µM (doses to about 28.7 µM), most hits filed as inhibitors | 6.9% of 320,000 active | AID 504834
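96 h incubation, 37 C, 5% CO2, of luciferase-reporter P. falciparum-infected RBCs (2% hematocrit, 0.05% parasitemia final) with test compounds; endpoint luminescence.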
Vaccinia Venus = vaccinia inhibition (Venus reporter); Vaccinia virus Venus reporter expression, fluorescence; Potency, µM (doses to about 36.5 µM), most hits filed as inhibitors; 0.46% of 330,000 active; AID 720580; calls by dose curve; tested in A549 cells; also: nearly all actives have a fitted effect of over 30% in size
AMA1 RON2 block = AMA1-RON2 (P. falciparum) interaction inhibition; AlphaScreen AMA1-biotinylated RON2 peptide binding; Potency, µM (highest dose often 58.2 µM), hits mostly inhibitors; 0.2% of 360,000 active; AID 720542; also: nearly all actives have a fitted effect of over 45% in size
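AMA1 (3D7) with his tag at 25 nM final met compounds first, then biotinylated RON2 peptide at 25 nM; detection used donor plus acceptor beads, 10 µg/mL apiece, read by AlphaScreen after 30 min at room temperature.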
Hits are given with their value; . = inactive; ? = inconclusive; / = not tested or not shown; [ ] = dose if it differs, or a comment. Compounds with a hit are over-represented: about 8.7% of the library has one in this group of screens. Unless noted, calls follow the shape of the dose curve; as a rule, active = well fitted curve in the direction sought with a large enough effect; inconclusive = small, poorly fitted or top-dose-only effect, or another doubt; inactive = no such curve, though single readings can be large; an effect the other way counts as inactive or inconclusive.

SMILES	Vaccinia mCherry	Pf growth 48h	Pf growth 96h	Vaccinia Venus	AMA1 RON2 block
Nc1c(C(=O)CSc2nnc(N3CCOCC3)n2-c2cccc(F)c2)c(=O)[nH]c(=O)n1C1CC1	.	?	?	.	.[11.6 µM]
Cc1ccc(C(=O)N(Cc2cc3ccc(F)cc3nc2N2CCC(O)CC2)CC2CCCO2)cc1 (stereo not drawn)	.	/	/	.	/
COc1ccc(CNCc2c(C(=O)O)n(Cc3ccc(F)cc3)c3cc(C)ccc23)cc1OC	.	/	/	.	/
COc1ccc(C(=O)Nc2ccc(-n3nncc3-c3ccc(OC)c(OC)c3)cc2)cc1	.	/	/	.	/
Cc1ccc(/C=C/C(=O)Nc2ccc([N+](=O)[O-])cc2)o1	?	.	.	.	.
CC12CCC(C(=O)N3CCN(C(c4ccccc4)c4ccccc4)CC3)(OC1=O)C2(C)C (stereo not drawn)	/	/	1.7µM	/	.
COc1ccc(-n2c(=O)c(CCC(=O)N3CCN(c4ccccc4O)CC3)nc3ccccc32)cc1	.	3.7µM	8.3µM	.	.
CCOC(=O)N1CCN(S(=O)(=O)c2ccc(F)c(C(=O)Nc3cc(C)cc(C)c3)c2)CC1	/	8.3µM	?	/	.
O=C(OCc1nnn(Cc2ccccc2)c1-c1c(COC(=O)c2ccccc2)nnn1Cc1ccccc1)c1ccccc1	?	3.29µM	1.85µM	.	.
Cc1sc2nc(-c3cccs3)nc(N3CCCN(C)CC3)c2c1C	/	10.4µM	?	/	/
COc1cc(C2CC(=O)Nc3ccc4ccccc4c32)ccc1OC(=O)C(C)C (stereo not drawn)	.	/	/	.	/
Cc1ccccc1-c1noc(-c2ccc(N3CCCC3)c([N+](=O)[O-])c2)n1	.	/	/	.	/
O=C(NC(=S)Nc1ccccn1)c1ccccc1	.	.	.	.	.
CCS(=O)(=O)c1ncc(Cl)c(C(=O)N(Cc2ccccc2)c2ccc(OC)cc2)n1	.[7.34 µM]	/	/	.[7.34 µM]	/
CC(=O)c1cccc(NC(=O)CCCCCn2nnc3ccccc3c2=O)c1	.	6.57µM	3.29µM	.	.
CCn1nc(C)c(Oc2ccccc2O)c1C	.	.	12µM	.	.
Clc1ccc(-n2nnnc2-c2cnc(-c3ccncc3)nc2-c2cccs2)cc1	/	4.7µM	?	/	.
COc1cc(CNc2ccc(N3CCOCC3)cc2)cc(Br)c1OC	/	.	.	/	?
CCOC(=O)C1(CCOc2ccccc2)CCN(Cc2ccc(-n3cccn3)cc2)CC1	?	15µM	?	?	.
CCN(CC)S(=O)(=O)c1cccc(NC(=O)CNc2cccc(S(=O)(=O)N3CCCC3)c2)c1	.	?	?	.	.
Cc1occc1C(=O)N1CCN(c2ccc(Cl)cc2)CC1	.	.	4.7µM	.	.
CCN1CCN(c2cc(C)c3cc(NC(=O)c4cccc(OC)c4)ccc3n2)CC1	/	?	2.1µM	/	.
Cc1ccccc1CSc1nc2ccccc2c(=O)n1C	/	9.28µM	?	/	.
CCC(C)[C@H](NC(=O)NCCCOC(C)C)C(=O)OC (stereo partly drawn)	.	.	12µM	.	.
COc1ccc(N2CCN(C(=O)c3ccccc3)CC2)c([N+](=O)[O-])c1	.	.	?	.	?
SMILES	Vaccinia mCherry	Pf growth 48h	Pf growth 96h	Vaccinia Venus	AMA1 RON2 block
COc1ccc(NC2CCCN(C(=O)c3ccc4[nH]c(C)c(C)c4c3)C2)cc1 (stereo not drawn)	?	?	13µM	.	.
COc1ccc(-n2c(-c3ccc(C)cc3)cc3c2CC(C)(C)CC3=O)c(OC)c1	.	/	/	.	/
C=C1C=C(C(F)F)n2ncc(C(=O)N3CCN(c4ccccc4)CC3)c2N1	?	/	/	.	/
CC(C)CC(=O)NC(=S)NNC(=O)c1ccc(NC(=O)C2CCCCC2)cc1	?	?	13µM	.	.
FC(F)(F)C1=CC(c2ccc(Cl)cc2)=NCCN1	/	?	2.62µM	.	.
CCOC(=O)c1sc(NC(=O)CNCc2cccnc2)c(C(=O)OCC)c1C	.	?	?	.	.
CCOCCCNC(=O)c1ccc2c(c1)NC(=O)C(CS(=O)(=O)Cc1ccc(F)cc1Cl)N2 (stereo not drawn)	.	/	/	.	/
COC(=O)C1CCCN1S(=O)(=O)c1ccc([N+](=O)[O-])cc1 (stereo not drawn)	/	.	?	/	.
O=S1(=O)CCOCCCN1Cc1ccc(F)cc1	.	/	/	?	/
Cc1ccc(N(CC(=O)NCc2ccccc2)C(=O)CCC(=O)Nc2ccccn2)cc1C	.	.	.	.	.
Cn1cc(C(=O)NCc2cccnc2)c(=O)c2cc(S(=O)(=O)N3CCCCCC3)ccc21	/	.	6.6µM	/	/
